Reference: PubChem BioAssay (NCI)
About 79,000 compounds went through this panel and 15% of them were active in at least one assay; those are over-represented in the sample as a whole. Unmarked numbers belong to inactive results. Active and inactive are the calls of the source. Cut-off read from the data, not from the text of the source: active = growth inhibition above about 70%; inactive = the rest.

Experiments:
[1] = NCI Yeast Anticancer Drug Screen. Data for the rad50 strain (AID 155);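 note: 0% = growth of vehicle-only cultures of the same strain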; conditions: S. cerevisiae rad50 strain growth inhibition; at 50.0 µM; active compounds read high
Procedure, shortened: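 Genetically altered yeast (DNA repair pathway); compound treatment; growth inhibition vs vehicle ctrl.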

[2] = NCI Yeast Anticancer Drug Screen. Data for the mec2-1 strain (AID 157); conditions: S. cerevisiae mec2-1 strain, at 50.0 µM, active compounds read high
Procedure, shortened: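 Readout is yeast growth inhibition, normalised to vehicle-treated controls, in the mec2-1 strain exposed to compound.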

[3] = NCI Yeast Anticancer Drug Screen. Data for the sgs1 mgt1 strain (AID 161);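 note: 0% = growth of cultures given vehicle only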; conditions: S. cerevisiae sgs1 mgt1 strain, at 50.0 µM, active compounds read high
Procedure, shortened: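 Percent growth inhibition was derived by comparing compound-exposed mutant yeast with vehicle-exposed cultures. The strain carries alterations in DNA damage repair.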

[4] = NCI Yeast Anticancer Drug Screen. Data for the cln2 rad14 strain (AID 165);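 note: 0% = growth equal to vehicle treated cultures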; conditions: S. cerevisiae cln2 rad14 strain, at 50.0 µM, active compounds read high
Procedure, shortened: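 Relative to vehicle controls, growth inhibition of compound-treated cln2 rad14 yeast was recorded.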

[5] = NCI Yeast Anticancer Drug Screen. Data for the mlh1 rad18 strain (AID 175); conditions: S. cerevisiae mlh1 rad18 strain growth inhibition; at 50.0 µM; active compounds read high
Procedure, shortened: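 Test agents were incubated with a yeast strain of defined genotype (DNA damage repair defect). Inhibition of growth was derived by comparison with vehicle-exposed cultures.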

[6] = NCI Yeast Anticancer Drug Screen. Data for the bub3 strain (AID 167); conditions: S. cerevisiae bub3 mutant strain, at 50.0 µM, active compounds read high
Procedure, shortened: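 Yeast carrying a defined mutation is treated with each compound, and growth is compared with that of vehicle-exposed cells to give inhibition.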

Compound	growth inhibition [1]	growth inhibition [2]	growth inhibition [3]	growth inhibition [4]	growth inhibition [5]	growth inhibition [6] [%]
COC(=O)c1ccc(/C2=c3\cc/c([n-]3)=C(\c3ccc(C(=O)OC)cc3)c3ccc([n-]3)/C(c3ccc(C(=O)OC)cc3)=c3/cc/c([n-]3)=C(\c3ccc(C(=O)OC)cc3)c3ccc2[n-]3)cc1.[Mn]	14.8%	23.1%	12.5%	-3.65%	53.7%	–
COc1ccc(/C=C2\CCC(CNc3cc(C)on3)C2=O)cc1 (stereo not drawn)	21.5%	-14.6%	17.1%	37.1%	-19.4%	–
C[N+](C)(C)CCc1ccccc1	1.9%	-3.15%	-0.85%	-26.4%	16.1%	-12.9
Cc1ccc(SCCN)cc1	11.8%	11.9%	-6.3%	2.35%	-10.2%	–
COc1ccc(C(=O)N/N=C/c2c(C)n(C)n(-c3ccccc3)c2=O)cc1	-54.1%	-18.6%	-61.2%	-6.45%	-48.5%	–
O=C(NCc1ccccc1)C1CCN(Cc2c[nH]c3ccccc23)CC1	-0.3%	-4.4%	3.15%	16.5%	28.7%	–
C/C1=C/C2=CC(C)C[C@@H]2C(=O)[C@]2(C)C(=O)CC(C)(C)[C@H]2CC1=O (stereo partly drawn)	5.5%	-8.6%	22.4%	5%	-87.3%	–
CC(C)(C)[Si](C)(C)OCC1OC(n2cnc3c(N)ncnc32)C(O)C1O (stereo not drawn)	-12.4%	-15.2%	4.85%	-0.2%	-2.35%	–
CC[N+](C)(CC)CCOC(C)=O	8.55%	-12.1%	-5.95%	11.2%	8.3%	–
C=CCCC(C)N(C(=O)OC(C)(C)C)S(=O)(=O)c1ccc(C)cc1 (stereo not drawn)	16.6%	-13.2%	4.85%	-9.3%	0.45%	–
c1ccc2c(CCNC3=NCCO3)cccc2c1	-11.1%	-16.6%	-10.8%	-7.5%	1.45%	–
COc1cc2c(c3c1c(=O)c1ccccc1n3C)C=CC1(CCCCC1)O2	-12.4%	-19.6%	91% (active)	86.5% (active)	-7.4%	–
O=C(O)CC(NC(=O)c1cnc2ccccc2n1)C(=O)O (stereo not drawn)	-3.65%	-9.85%	4.3%	-17.1%	-1%	12.7
C=C1C(=O)O[C@@H]2[C@H]1CC[C@H](C)[C@@H]1CCC(=O)[C@@]21C	10%	-0.5%	3.35%	13.8%	14.2%	–
O=C(c1ccccc1)C1(Cl)CCCCC1	-9.95%	-12.6%	-10.8%	-8.45%	15.6%	-5.15
CC=C1C(C(=O)O)C1C(=O)O (stereo not drawn)	16.9%	20.8%	-5.2%	-23.2%	-4.4%	–
O=C(O)/C=N\Nc1nc2ccccc2[nH]1	-1.85%	-5.95%	1.9%	-11.1%	6.8%	-8.05
COc1ccc(COC(=O)NNC(=O)C2CSC(c3ccccc3)N2C(C)=O)cc1 (stereo not drawn)	-23.4%	6.75%	-15.8%	3.4%	-10.3%	–

Compound	growth inhibition [1]	growth inhibition [2]	growth inhibition [3]	growth inhibition [4]	growth inhibition [5]	growth inhibition [6] [%]
O=C1CSC(=S)N1	-8.05%	-7.9%	13.3%	10.8%	20.9%	–
CC(=O)NC(Cc1ccc(F)cc1)C(=O)O (stereo not drawn)	-1.75%	-7.85%	-18.1%	-19.7%	-17.9%	–
C/C=C/C(=O)OC1CCCC1	30.9%	11.7%	23.6%	18.9%	23.9%	–
CS(=O)(=O)OCC1NC(=O)C(COS(C)(=O)=O)NC1=O (stereo not drawn)	-10.4%	2.8%	-3.15%	2%	3.7%	–
OCCCN=C1CCCCC1	-3.4%	-10.3%	-35.5%	-54.4%	-13.3%	–
CC1=NOC(C)(O)/C1=N/O (stereo not drawn)	6.8%	1.05%	17.9%	-2.75%	-21.3%	–
COC1=C(OC)C(=O)C(Sc2ccc3ccccc3c2)=C(Cl)C1=O	95.2% (active)	94.2% (active)	93.8% (active)	94.4% (active)	91.1% (active)	–
CCOC(=O)CNC(=O)CCC(=O)OC	-11%	-4.8%	17.4%	-10.6%	-9.1%	–
O=C(NC(=S)Nc1ccc2ccccc2c1)c1ccc(Cl)cc1Cl	-1.45%	1.2%	28.2%	-10.6%	-41.1%	–
CC(=O)c1ccc(N=NN(C)C)cc1	0.2%	1%	-2.65%	-18.4%	-15.6%	-21.9
COc1cccc(N=NN2CCCC2)c1	16.2%	14.2%	17.8%	20.1%	23.4%	–
CNC(=S)N/N=C(C)\C=N/Nc1ccc(Br)cc1	46.4%	14.1%	34.7%	-18.9%	25.9%	–
OCCCCCCO	-2.55%	-15.6%	16.1%	-16.7%	12.3%	–
CCCCNC(=O)OCCN=c1c2ccccc2ccc2ccccc12	-25.6%	-31.4%	-9.95%	2.8%	-15.4%	-1.3
COCCNC(C)=O	–	–	–	-17.1%	–	–
CCCCCCCCCCCCCCCCS(=O)(=O)N/N=C/c1ccc2c(c1)OCO2	–	–	–	4.05%	–	–
COC(CCCl)c1ccc(C)cc1 (stereo not drawn)	-9.4%	-66.4%	–	3.8%	1.8%	-29.9
COc1ccc(C(=Cc2cc(OC(C)=O)c3ccccc3c2OC(C)=O)c2ccc(OC)cc2)cc1	13.1%	-8.8%	–	-15.9%	-0.5%	3.7
